# Source: PubChem
# Peg3 imprint = genomic imprint erasure induction | mouse ES Peg3-LacZ reporter, beta-gal luminescence, 40 h | Potency, µM (series often up to 60.7 µM), for the others: at the top dose activity change, positive = activation, usual class: activators | actives 0.02% (n = 110,000)
#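 Imprint erasure is scored as LacZ activity from the silenced maternal Peg3 allele in feeder-free female ES cells cultured 40 h with LIF. Luminescence is normalized to in-plate negative controls and fitted to the Hill equation.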
# p53ts 39C kill = p53ts cell cytotoxicity, nonpermissive temperature | H1299-p53A138V viability at 39C, ATP luminescence, 24 h | Potency, µM (doses to about 46.1 µM), for the others: at the top dose activity change, negative = cell killing, actives largely listed as cytotoxic | actives 1.5% (n = 130,000); further: on the % scale 0 is the no-effect control and ±100 the full control effect; nearly all actives have a fitted effect of over 55% in size
# p53ts 32C kill = kills p53ts cells at the permissive temperature. H1299-p53A138V at 32C, ATP luminescence viability, 24 h. Potency, µM (titrated, usually from 46.1 µM), inactives show at the highest dose activity change, negative = cytotoxicity, most hits filed as cytotoxic. actives 0.93% (n = 130,000);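 further: 0% = DMSO and -100% = full killing by reference compound; nearly all actives have a fitted effect of over 55% in size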
#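 Viability by ATPlite luminescence after 24 h compound treatment (up to 46 uM) at the permissive 32C. Cells are H1299 carrying p53 A138V. Scale runs from DMSO basal to 100 uM tamoxifen as full kill; AC50 from Hill fits.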
# IkB sig inh = suppresses IkB signaling in ABC-DLBCL reporter cells; actives 0.04% (n = 110,000); Potency, µM (titrated, usually from 57.1 µM), for inactives: top-dose IkBa stabilization activation; AID 445; ABC-DLBCL IkBa-CBG/CBR dual luciferase ratio, 4 h; response scale: scaled: untreated 0%, proteasome inhibitor 100%; active means well fitted curve in the direction sought with a large enough effect in the signal ratio, not every such curve was filed as active; inconclusive means small, poorly fitted or top-dose-only effect, or a change in a side signal; the % refers to the signal ratio;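 further: the direction sought is a rising ratio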
#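 In this assay, an IκBα–CBG68 fusion accumulates when IKK-driven degradation is blocked; native CBR normalizes for cell number. OCI-Ly3 cells were treated 4 h with compound and doxycycline, then green and red light read after Chroma-Glo addition.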
# The depositor's hits bear a star; ? = inconclusive; / = no result given; ! = not confirmed by another sample; [ ] = dose if it differs, or a comment. Only some compounds are listed: those with a hit (about 1.8% of all), similar ones and a draw of the others. Unless noted, the call rests on the fitted dose curve; in most records, active means well fitted curve in the direction sought with a large enough effect; inconclusive means small, poorly fitted or top-dose-only effect, or another doubt; inactive means no such curve, though single readings can be large; an effect the other way counts as inactive or inconclusive. Potency means the concentration at half of the fitted maximal effect.
SMILES,Peg3 imprint,p53ts 39C kill,p53ts 32C kill,IkB sig inh
CCOC(=O)c1cnc2ccc(OC(F)(F)F)cc2c1Nc1ccccc1C(=O)O,-14.2%[10.9 µM],?,-2.0%,?
Cc1ccc2sc(-c3ccc(N)cc3)nc2c1,-49.0%[10.9 µM],3.16µM*,2.51µM*,21.5%
COc1cc(NC(=O)c2cc3ccccn3n2)cc(OC)c1OC,15.3%[10.9 µM],-16.3%,-6.7%,3.7%
N[C@@H](C(=O)O)[C@@H]1C[C@H]1C(=O)O,/,/,/,0.3%
Cc1cccc(Cn2c(CNS(=O)(=O)c3ccc4c(c3)CCCC4)nc3cccnc32)c1,3.4%[10.9 µM],-20.2%,-7.6%,?
CC(=O)Nc1nonc1NC(C)=O,-0.6%,-4.8%,-2.3%,0.7%
COc1ccc2c(c1OC)C(=O)N(c1cccc(C)c1)C2,-49.9%,5.01µM*,7.94µM*,3.5%
COC(=O)c1ccc(NC(=O)c2cccc(OC)c2)cc1,-86.4%,?,12.6µM*,?
Cc1ccc(C)c(N2CCN(C(=O)c3cc(C)nc4c3c(C)nn4-c3ccccc3)CC2)c1,-8.5%[10.9 µM],-15.1%,4.9%,?
COc1cc(C(=O)Oc2c(Sc3ccc(C)cc3)c(C)nn2-c2ccccc2)cc(OC)c1OC,-5.0%[10.9 µM],-5.5%,4.9%,?
Fc1ccc([C@@H]2CCNC[C@H]2COc2ccc3c(c2)OCO3)cc1,-30.9%,12.6µM*,?,/
Cc1ccc(NC(=O)Cn2c(=O)n(CC(=O)NCCc3ccccc3)c(=O)c3ccccc32)cc1C,13.8%[10.9 µM],10µM*,-27.9%,?
O=C(Nc1nc2ccc(F)cc2s1)c1nc(S(=O)(=O)Cc2ccccc2)ncc1Cl,-49.9%[10.9 µM],?,?,-3.8%
Cc1ccc2c(C)c(C(=O)N(Cc3ccc(Cl)cc3)C3CCS(=O)(=O)C3)oc2c1 (stereo not given),-2.2%[10.9 µM],-14.7%,20.9%,?
O=C1OC2(c3cc(Br)c(O)c(Br)c3Oc3c2cc(Br)c(O)c3Br)c2c(Cl)c(Cl)c(Cl)c(Cl)c21,-1.1%,3.2%,-3.9%[1.84 µM],-9.4%
O=C(/C(C=Nc1ccc(Br)cc1)=C(/O)c1ccco1)C(F)(F)F,/,11.2µM*,11.2µM*,/
Clc1cccc(-c2nc(-c3ccccn3)no2)c1,-92.7%,3.16µM*,5.01µM*,?
COc1cccc(Cn2c(=O)c(-c3cccs3)nc3cnc(N4CCOCC4)nc32)c1,-11.1%,-2.1%,6.8%,-3.7%[11.4 µM]
CN1C=CC(=C2C(=O)c3ccccc3C2=O)C=C1,-88.0%,10µM*,12.6µM*,-0.1%
CCC(=O)C1=C(c2ccc(F)cc2)N(C(=O)CC)n2cnnc2S1,-36.4%[10.9 µM],66.3%,8.6%,?
COc1ccccc1-c1cc(C(F)(F)F)nc(S(=O)(=O)CCCC(=O)Nc2ccccc2F)n1,-10.9%[10.9 µM],3.16µM*,?,?
Cc1oc2ncn(CC(C)C)c(=O)c2c1C(=O)NCc1cccc(Cl)c1,11.0%[10.9 µM],-9.0%,0.9%,-1.7%
Cc1ccc2nc(-c3cccnc3)oc2c1,-70.7%,?,?,-2.1%
CCOc1ccc(C2CC(=O)c3c([nH]c(C(=O)OCCOc4ccccc4)c3C)C2)cc1 (stereo not given),-22.4%[10.9 µM],?,?,-3.5%
CN(C)c1ccc(/C=C(\C#N)c2nc3ccccc3c(=O)[nH]2)cc1,-5.7%[10.9 µM],0.316µM*,0.316µM*,?
SMILES,Peg3 imprint,p53ts 39C kill,p53ts 32C kill,IkB sig inh
S=C1N[C@H](c2ccccc2)N[C@H](c2ccccc2)S1,-12.1%[10.9 µM],7.2%[9.22 µM],6.1%[9.22 µM],0.8%[11.4 µM]
Cc1ccc(-n2ncc3c(N4CCN(Cc5ccccc5)CC4)ncnc32)cc1C,-13.0%[10.9 µM],31.6µM*,20µM*,?
CCC(=O)Nc1nc2ccc(S(C)(=O)=O)cc2s1,/,14.5%,-12.5%,/
CC1CCc2nc(NC(=O)C3CCCO3)sc2C1 (stereo not given),-57.0%,12.6µM*,10µM*,?
C[C@@H](CN1c2ccccc2Sc2ccccc21)N(C)C,-10.0%[16.8 µM],-9.8%[20.6 µM],-8.1%[20.6 µM],-0.1%[25.6 µM]
CCn1nnc(NC(=O)c2cccnc2)n1,3.6%,7.1%,-13.0%,3.6%
Cc1cccc(/N=C/c2c(O)[nH]c3ccccc23)n1,-64.9%,?,?,8.9%
CCn1c(=N)n(CCOc2ccc(Br)cc2)c2ccccc21,-16.7%[10.9 µM],12.6µM*,?,?
COc1ccccc1-c1cc(C(=O)Nc2c(C)nn(Cc3ccc(Cl)cc3)c2C)no1,-10.6%[10.9 µM],12.6µM*,?,?
C[C@@]12C(=O)OC(=O)[C@@]1(C)[C@H]1CC[C@@H]2O1,/,83.0%,148.8%,3.98µM*!
Cc1cc(C)cc(N(CC(=O)O)S(=O)(=O)c2cccnc2)c1,-4.5%,-4.5%,0.7%,3.7%
Cc1ccccc1S(=O)(=O)Cc1ccc(C(=O)N2CCN(c3cccc(C)c3C)CC2)o1,-33.9%,12.6µM*,?,?
CCOC(=O)COc1ccc(-c2nnc(-c3ccccc3)o2)cc1,-95.2%,?,10µM*,?
CC(C)C(=O)Nc1ccccc1OCc1cc(=O)n2ccccc2n1,6.0%[10.9 µM],-14.2%,-5.8%,-0.1%
Cn1c(-n2cccc2)c(-c2c(-c3ccc(F)cc3)[nH]c3c2c(=O)[nH]c(=O)n3C)c(=O)[nH]c1=O,-17.3%[10.9 µM],6.6%,-7.1%,-0.3%
COc1cc(NC(=O)CSc2ccc(-c3sc(-c4ccccc4)nc3C)nn2)cc(OC)c1,-19.5%[10.9 µM],-8.9%,-2.2%,7.5%
O=C(Cn1ncc2c(=O)oc3ccccc3c21)Nc1cc(F)ccc1F,?,6.31µM*,2.9%,1.5%
Cc1ccc(NC(=O)CCc2c(C)nn(-c3ccc(N4CCCCC4)nn3)c2C)cc1F,-17.8%[10.9 µM],12.6µM*,?,?
CC(=O)c1ccc(NC(=O)COC(=O)c2ccccc2N=Nc2ccc(N(C)C)cc2)cc1,/,?,-26.3%,/
COc1c(O)cc2oc3cc(O)c(CC=C(C)C)c(O)c3c(=O)c2c1CC=C(C)C,-25.6%,31.6µM*,10µM*!,1.1%[11.4 µM]
COc1ccc(CCN2CCC(Nc3nc4ccccc4n3Cc3ccc(F)cc3)CC2)cc1,-41.8%,12.6µM*!,-14.9%,5.1%[25.6 µM]
CN(C)c1ccc(NC(=O)CSC2=Nc3ccccc3C3=NC(CC(=O)NCc4ccc5c(c4)OCO5)C(=O)N23)cc1 (stereo not given),-16.4%[10.9 µM],?,-8.8%,?
COc1ccc(-c2nc3cc(NC(=O)Cc4ccc(Cl)cc4)ccc3o2)cc1OC,-20.6%[10.9 µM],7.94µM*,10µM*,?
COc1ccc(N=c2oc3cc(O)ccc3cc2C(=O)NCC2CCCO2)cc1 (stereo not given),/,9.7%,4.0%,?
Cc1cc(C)cc(OCC(=O)NCCN2CCOCC2)c1,-4.8%,-2.0%,-8.3%,-0.7%
Cc1oc(-c2nc3ccccc3n2C)cc1C(=O)c1ccccc1,-94.1%,3.98µM*,5.01µM*,?
Cc1ccc(Cc2c(C)nc3nc(SCC(=O)NC4CCC(C)CC4)nn3c2C)cc1 (stereo not given),13.4%[10.9 µM],20µM*,23.5%,3.0%
CC(=O)[C@@H](C)CCO[C@@]1(C)OCC[C@@H]1C,-8.0%[10.9 µM],-20.7%[9.22 µM],-5.6%[9.22 µM],-1.0%[11.4 µM]
O=C(NCc1ccccc1Cl)C1CCC(CNS(=O)(=O)c2ccc(Br)s2)CC1 (stereo not given),-12.9%[10.9 µM],12.6µM*,?,0.0%
